Experimental data from PubChem BioAssay AID1159580 (chemical genetic matrix, 2015).
The whole screen tested about 5,500 compounds, of which about 2,000 (36%) were called active. Another 18% or so got no clear call; they are omitted. Cut-off read from the data, not from the text of the source: active = normalized growth mostly below about 0.91 (no sharp cut-off); inconclusive = no clear call, values can overlap the other calls; inactive = mostly above about 0.92. Some of the results follow.

Experiment: chemical genetic growth profiling, strain panel (AID 1159580);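 note: tested at 20 µM; growth read once vehicle control cultures reached saturation at 30 °C; 1 = growth at the plate median or of vehicle wells; lower values mean less growth of the strain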
Details: growth OD

Measured: normalized growth

O=C(Oc1cc(O)cc2c1C[C@@H](OC(=O)c1cc(O)c(O)c(O)c1)[C@@H](c1cc(O)c(O)c(O)c1)O2)c1cc(O)c(O)c(O)c1
active: S. cerevisiae deletion strains, locus YJR043C, strain POL32, stronger effect = lower value 0.13 | S. cerevisiae deletion strains, locus YKR001C, strain vps1, stronger effect = lower value 0.599 | S. cerevisiae deletion strains, locus YLR039C, strain RIC1, stronger effect = lower value 0.233 | S. cerevisiae deletion strains, locus YLR058C, strain SHM2, stronger effect = lower value 0.141 | S. cerevisiae deletion strains, locus YLR268W, strain sec22, stronger effect = lower value 0.414 | S. cerevisiae deletion strains, locus YLR330W, strain CHS5, stronger effect = lower value 0.613 | S. cerevisiae deletion strains, locus YLR342W, strain FKS1 (second series), stronger effect = lower value 0.198 | S. cerevisiae deletion strains, locus YLR371W, strain rom2, stronger effect = lower value 0.602 | S. cerevisiae deletion strains, locus YLR418C, strain cdc73, stronger effect = lower value 0.341 | S. cerevisiae deletion strains, locus YML016C, strain PPZ1, stronger effect = lower value 0.083 | S. cerevisiae deletion strains, locus YML032C, strain rad52, stronger effect = lower value 0.857 | S. cerevisiae deletion strains, locus YML124C, strain tub3, stronger effect = lower value 0.824 | S. cerevisiae deletion strains, locus YMR223W, strain ubp8, stronger effect = lower value 0.666 | S. cerevisiae deletion strains, locus YMR307W, strain GAS1, stronger effect = lower value 0.448 | S. cerevisiae deletion strains, locus YNL067W, strain RPL9B, stronger effect = lower value 0.366 | S. cerevisiae deletion strains, locus YNL233W, strain BNI4, stronger effect = lower value 0.455 | S. cerevisiae deletion strains, locus YNR052C, strain pop2, stronger effect = lower value 0.436 | S. cerevisiae deletion strains, locus YOL147C, strain pex11, stronger effect = lower value 0.779 | S. cerevisiae deletion strains, locus YOR061W, strain CKA2, stronger effect = lower value 0.218 | S. cerevisiae deletion strains, locus YOR069W, strain VPS5, stronger effect = lower value 0.182 | S. cerevisiae deletion strains, locus YOR136W, strain idh2, stronger effect = lower value 0.795 | S. cerevisiae deletion strains, locus YOR144C, strain elg1, stronger effect = lower value 0.814 | S. cerevisiae deletion strains, locus YOR184W, strain ser1, stronger effect = lower value 0.445 | S. cerevisiae deletion strains, locus YPL055C, strain LGE1, stronger effect = lower value 0.139 | S. cerevisiae deletion strains, locus YPR163C, strain tif3, stronger effect = lower value 0.87 | S. cerevisiae deletion strains, locus YPR167C, strain met16, stronger effect = lower value 0.847 | S. cerevisiae deletion strains, strain wtn01, stronger effect = lower value 0.433 | S. cerevisiae strains, strain wild type, stronger effect = lower value 0.0757
inactive: S. cerevisiae deletion strains, locus YJL187C, strain SWE1, stronger effect = lower value 1.02 | S. cerevisiae deletion strains, locus YJR066W, strain TOR1, stronger effect = lower value 0.949 | S. cerevisiae deletion strains, locus YKL009W, strain mrt4, stronger effect = lower value 1.02 | S. cerevisiae deletion strains, locus YKL068W, stronger effect = lower value 0.985 | S. cerevisiae deletion strains, locus YKL085W, strain MDH1 (second series), stronger effect = lower value 1.03 | S. cerevisiae deletion strains, locus YKL085W, strain MDH1, stronger effect = lower value 1.03 | S. cerevisiae deletion strains, locus YKL160W, strain elf1, stronger effect = lower value 1.01 | S. cerevisiae deletion strains, locus YKR026C, strain gcn3, stronger effect = lower value 0.984 | S. cerevisiae deletion strains, locus YKR091W, strain srl3, stronger effect = lower value 1.01 | S. cerevisiae deletion strains, locus YLL001W, strain dnm1, stronger effect = lower value 1.01 | S. cerevisiae deletion strains, locus YLL026W, stronger effect = lower value 1.01 | S. cerevisiae deletion strains, locus YLL041C, strain sdh2, stronger effect = lower value 1.01 | S. cerevisiae deletion strains, locus YLR027C, strain aat2, stronger effect = lower value 0.996 | S. cerevisiae deletion strains, locus YLR102C, strain apc9, stronger effect = lower value 0.948 | S. cerevisiae deletion strains, locus YLR113W, strain HOG1, stronger effect = lower value 1.06 | S. cerevisiae deletion strains, locus YLR221C, strain rsa3, stronger effect = lower value 1.03 | S. cerevisiae deletion strains, locus YLR258W, strain gsy2, stronger effect = lower value 1.01 | S. cerevisiae deletion strains, locus YLR262C, strain YPT6 (second series), stronger effect = lower value 1.01 | S. cerevisiae deletion strains, locus YLR320W, strain mms22, stronger effect = lower value 1.04 | S. cerevisiae deletion strains, locus YLR342W, strain FKS1, stronger effect = lower value 1.04 | S. cerevisiae deletion strains, locus YLR357W, strain rsc2, stronger effect = lower value 1.01 | S. cerevisiae deletion strains, locus YLR370C, strain arc18, stronger effect = lower value 1.01 | S. cerevisiae deletion strains, locus YLR384C, strain iki3, stronger effect = lower value 0.998 | S. cerevisiae deletion strains, locus YML120C, strain ndi1, stronger effect = lower value 1.01 | S. cerevisiae deletion strains, locus YMR078C, strain ctf18, stronger effect = lower value 0.938 | S. cerevisiae deletion strains, locus YMR125W, strain sto1, stronger effect = lower value 0.985 | S. cerevisiae deletion strains, locus YMR129W, stronger effect = lower value 1.01 | S. cerevisiae deletion strains, locus YMR205C, strain PFK2, stronger effect = lower value 1.02 | S. cerevisiae deletion strains, locus YMR231W, strain pep5, stronger effect = lower value 0.981 | S. cerevisiae deletion strains, locus YNL071W, strain lat1, stronger effect = lower value 1.02 | S. cerevisiae deletion strains, locus YNL183C, strain NPR1, stronger effect = lower value 0.943 | S. cerevisiae deletion strains, locus YNL209W, strain ssb2, stronger effect = lower value 0.991 | S. cerevisiae deletion strains, locus YNL248C, strain rpa49, stronger effect = lower value 1.03 | S. cerevisiae deletion strains, locus YNL250W, strain rad50, stronger effect = lower value 0.953 | S. cerevisiae deletion strains, locus YNL271C, strain bni1, stronger effect = lower value 0.941 | S. cerevisiae deletion strains, locus YNL298W, strain CLA4, stronger effect = lower value 0.948 | S. cerevisiae deletion strains, locus YNL307C, strain MCK1, stronger effect = lower value 0.915 | S. cerevisiae deletion strains, locus YNL322C, strain KRE1 (second series), stronger effect = lower value 1.01 | S. cerevisiae deletion strains, locus YNR049C, strain mso1, stronger effect = lower value 1.03 | S. cerevisiae deletion strains, locus YOL012C, strain htz1 0.207 | S. cerevisiae deletion strains, locus YOR001W, strain rrp6, stronger effect = lower value 1.02 | S. cerevisiae deletion strains, locus YOR070C, strain gyp1, stronger effect = lower value 1 | S. cerevisiae deletion strains, locus YOR080W, strain dia2, stronger effect = lower value 1.02 | S. cerevisiae deletion strains, locus YOR083W, strain WHI5, stronger effect = lower value 0.999 | S. cerevisiae deletion strains, locus YOR106W, strain vam3, stronger effect = lower value 0.989 | S. cerevisiae deletion strains, locus YOR231W, strain MKK1, stronger effect = lower value 1.02 | S. cerevisiae deletion strains, locus YOR265W, strain rbl2, stronger effect = lower value 1.02 | S. cerevisiae deletion strains, locus YOR270C, strain vph1, stronger effect = lower value 1.06 | S. cerevisiae deletion strains, locus YOR290C, strain snf2, stronger effect = lower value 0.988 | S. cerevisiae deletion strains, locus YOR316C, strain cot1, stronger effect = lower value 0.947 | S. cerevisiae deletion strains, locus YPL051W, strain arl3, stronger effect = lower value 1 | S. cerevisiae deletion strains, locus YPL078C, strain atp4, stronger effect = lower value 0.983 | S. cerevisiae deletion strains, locus YPL106C, strain sse1, stronger effect = lower value 1.01 | S. cerevisiae deletion strains, locus YPL240C, strain hsp82, stronger effect = lower value 1.01 | S. cerevisiae deletion strains, locus YPL256C, strain CLN2, stronger effect = lower value 1.07 | S. cerevisiae deletion strains, locus YPR119W, strain clb2, stronger effect = lower value 0.972 | S. cerevisiae deletion strains, locus YPR141C, strain kar3, stronger effect = lower value 0.974
